FBW7 activator: activators of human E3 ligase FBW7. normalized activity (activation), % at 26.1 µM. AID 1259310. 0.13% of 650,000 active. AlphaScreen FBW7–phospho-cyclin E peptide binding, activator screen. Q969H0; in the data active = normalized activity above about 1.9%;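 note: purified mutant Fbw7 with reduced substrate affinity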
MITF primary: human MITF inhibition, primary screen. O75030. AlphaScreen MITF homodimerization, bead proximity signal. inhibition, % at 2.6 µM. 0.91% of 650,000 active; in the data active = inhibition above about 50%;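 note: 0% = vehicle wells with protein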
TEAD-YAP block: TEAD-YAP interaction inhibition; HEK-TIYL cells, TEAD-Gal4/YAP UAS-luciferase luminescence; inhibition, % at 9.12 µM; 1.4% of 640,000 active; in the data active = inhibition above about 32%;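 note: 0% = median of test compound wells and 100% = reference inhibitor wells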
GPR151 activ: activators of human GPR151. Q8TDV0. 1% of 650,000 active. PathHunter beta-arrestin GPR151 cells, luminescence. activation, % at 11.2 µM; in the data active = activation above about 4.9%;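 note: 0% = median of compound wells and 100% = cells with positive control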
Starred values were filed as active, the others as inactive. Shown are actives, neighbours in structure and some others; about 3.4% of the full set was active somewhere.

SMILES	FBW7 activator	MITF primary	TEAD-YAP block	GPR151 activ
CN1CCN(C2Cc3ccccc3Sc3ccccc32)CC1 (stereo not given)	0	-9	-10	-1
Cc1nn(-c2ccccc2)c(Cl)c1C(=O)NCc1cccnc1	0	4	-2	0
COc1ccc(-n2ncc3c(Nc4cccc(F)c4)ncnc32)cc1	0	1	39*	4
CC(=O)N1CCc2cc(C(=O)CN3CCN(c4ccc(Cl)cc4)CC3)ccc21	0	-2	44*	1
Cc1c(C)n2c(SCc3ccc([N+](=O)[O-])cc3)nnc2[nH]c1=O	0	7	5	-2
COc1ccc(OC)c(Cn2c(O)c(/C=C3\C=CC=N3)c(=O)[nH]c2=O)c1	0	6	40*	2
NC(=O)C(=O)N/N=C1\CCc2ccccc21	0	5	-2	0
Cc1ccc(NS(=O)(=O)c2ccc3c(c2)OCCN3C)cc1C	0	4	20	1
Cc1ccc(Oc2ccc(NC(=O)c3ccncc3)cc2)cc1C	0	7	36*	0
O=C(c1ccccc1)N1CCN(Cc2cccc(Oc3ccccc3)c2)CC1	0	49	-5	0
O=C(Nc1nnc(C23CC4CC(CC(C4)C2)C3)s1)c1ccco1	1.9*	11	-16	-1
CC1(C)CC(=O)C2=C(C1)Nc1ccc3ncccc3c1C2c1cn[nH]c1-c1ccc(F)cc1 (stereo not given)	0	-2	35*	-1
COc1ccc(C(=O)Nn2c(SCc3cccc(F)c3)nc3ccccc3c2=O)cc1	0	-6	77*	0
CC1(C)C2([N+](=O)[O-])CN3CC1([N+](=O)[O-])CN(C2)C3c1cc(Br)ccc1O (stereo not given)	1	18	9	-1
Cc1cc(N2CCCCC2)nc(NCCNC(=O)/C=C/c2ccccc2)n1	0	-1	38*	-2
N#Cc1ccsc1NC(=O)c1cccc2ccccc12	0	-5	47*	1
Cc1ccc2c(c1)N(C)/C(=C/c1cccc[n+]1C)S2	0	2	55*	0
CCOc1cc(/C=C2\N=C(c3ccccc3)OC2=O)cc(Br)c1OC(C)=O	0	2	4	0
COc1ccc(-c2nc3ncnc(NCc4cccc(C(F)(F)F)c4)c3[nH]2)cc1	0	4	46*	-1
O=C1CCCN1CCCNc1nc(Nc2cnccn2)nc2c1ncn2-c1ccsc1	0	4	75*	-1
CCSc1nnc(C2CCN(CC(=O)Nc3cccc4ccccc34)CC2)n1C	2.8*	1	4	-1
CCc1ccc(NC(=O)CSc2nnc(Cc3cccn3C)n2-c2ccc(C)cc2)cc1	0	2	6	-1
COc1cc(/C=C2\SC(=S)N(CCCC(=O)O)C2=O)ccc1O	0	5	62*	2
CCN(CC)CCNc1ccc(CO)c2sc3ccccc3c(=O)c12	0	12	34*	2
CC(C)NC(=O)N1CCC(c2nnc(-c3ccco3)o2)CC1	0	10	-1	0
SMILES	FBW7 activator	MITF primary	TEAD-YAP block	GPR151 activ
COc1ccc(N2C(=O)c3ccccc3NC2c2ccc(-c3ccc([N+](=O)[O-])cc3)o2)cc1 (stereo not given)	0	-4	41*	0
COc1ccc(S(=O)(=O)Nc2cc(F)ccc2C)cc1	0	5	52*	-1
COc1ccc(S(=O)(=O)Nc2ccccc2SC)cc1C	0	-6	-7	1
Cc1nn2c(N)cc(-c3ccccc3)nc2c1-c1ccc(Cl)cc1	0	-22	2	-1
Cc1cc(Sc2nc3c(C)cccn3c(=O)c2C=O)ncn1	1.9*	-1	-2	0
CN(C)S(=O)(=O)c1ccc(-c2cn3ccccc3n2)cc1	0	-1	-7	-2
CC(C)COc1ccc(C(=O)NCCCCCC(=O)O)cc1	0	-9	47*	1
CCN(CC)C(=O)C1CCCN(c2nc(NCCCN3CCCC3=O)c3ncn(CCN4CCCC4=O)c3n2)C1 (stereo not given)	0	3	-1	-2
COc1ccc(-n2nnnc2SCCn2c([N+](=O)[O-])cnc2C)cc1	0	-6	-4	0
N#Cc1ccc(C(=O)Nc2ccccc2I)cc1	0	10	-5	1
C(=C\c1ccc2c(c1)OCCO2)/c1ccc2c(c1)OCCO2	1	19	97*	-10
